Where a chain is given by its changes, count along the chain named. Whole data set: some 5,800 sequences, median “enrichment r” near 0.54, cut for the highest 2% near 16. Many of the other results were omitted from the sample, so the highest values are more common in it than they were.
B1: chr5:97028609:97028710:+|3pUTR|ENSG00000113441|msi1|total|mutant (ssRNA)
RNA: GGGAGUUCUACAGUCCGACGAUCUUGCAAAAGCCAAGGUAAAGCCAGGAUCGCUGCCAAGUUGUUUGCACUCUUUGGAGUUCCCGUCCGCUCAGGGCCUGACUGUAUUUUUCAUCCAUCUUUUCUGAAGUGUCUUUGGGCAGUCAACAGAGGAUUGAGCAUCA
B2: chr15:34983303:34983404:-|CDS|ENSG00000198146|msi1|FALSE|unique (ssRNA)
RNA: GGGAGUUCUACAGUCCGACGAUCGCUGAAAACAAUUUAAAAAUGCUAAAGAUUCAACAGUGUGUGGUAGCCAACAAACUACCUAGAAACAGGCCAUAUGUUUGCAAUAUUUGUUUUAAGCACUUUGAAACACCAUCAAAAUUACAACAGAGGAUUGAGCAUCA
B3: ENSG00000160710:stop:overlap|stop_codon|ENSG00000160710|stop_codon|NA|stop_codon (ssRNA)
RNA: GGGAGUUCUACAGUCCGACGAUCGCUAUGGGAACUGGAUUAGCAAACCCCAGGAGGAAAAGAACUUUUAUCUCUGCCCAGUAUAGUAUGCUCCAGUGACAGAUGGAUUAGGGUGUGUCAUACUAGGGUGUGAGAGAGGUAGGUCAACAGAGGAUUGAGCAUCA
B4: chr5:128187618:128187661:+|3pUTR|ENSG00000064651|msi1_unk|FALSE|overlapping (ssRNA)
RNA: GGGAGUUCUACAGUCCGACGAUCUCCUUUAUAAGUCAUUAAAAUAAUGUUUCAUCAAAUGGUUAAAUGGACCACUGGUUUCUUAGAGAAAUGUUUUUAGGCUUAAUUCAUUCAAUUGUCAAGUACACUUAGUCUUAAUACACUCAACAGAGGAUUGAGCAUCA
B5: chr2:15946816:15946917:+|3pUTR|ENSG00000134323|unk|FALSE|unique (ssRNA)
RNA: GGGAGUUCUACAGUCCGACGAUCUAUAUGCCUUUUUCCUAGCCUGUUUCUUCCUGUUAAUGUAUUUGUUCAUGUUUGGUGCAUAGAACUGGGUAAAUGCAAAGUUCUGUGUUUAAUUUCUUCAAAAUGUAUAUAUUUAGUGCUCAACAGAGGAUUGAGCAUCA
B6: ENSG00000198589:be:win_9101|3pUTR|ENSG00000198589|bound_else_gene|NA|bound_elsewhere_windowed (ssRNA)
RNA: GGGAGUUCUACAGUCCGACGAUCUUCAAGCAUGUUUUAGACCUAGAAAAGUAUGGUUUGGGGGAGGCUAUUUUAUUGUGUGGUUAGCACAAGGAAUCUAAUUUAUAGCAAGUGUGAAAUAGUUACCAUUUUUUCCUGAUCUGUCAACAGAGGAUUGAGCAUCA
B7: ENSG00000198589:be:win_9151|3pUTR|ENSG00000198589|bound_else_gene|NA|bound_elsewhere_windowed (ssRNA)
RNA: GGGAGUUCUACAGUCCGACGAUCAUUGUGUGGUUAGCACAAGGAAUCUAAUUUAUAGCAAGUGUGAAAUAGUUACCAUUUUUUCCUGAUCUGUCAUCUUCAUAGCACAACAAAACGAAAUGAUGGAAAUGCUCUUGAGCUCACCAACAGAGGAUUGAGCAUCA
B8: chr6:149410404:149410522:+|3pUTR|ENSG00000055208|unk|total|mutant (ssRNA)
RNA: GGGAGUUCUACAGUCCGACGAUCUUAUAUUUCUAUAUGUACCGUGUAACCGCCUUUUGUUAACUAAUUUUCUUUUUUCCUUUCCGUAAUUAAGCACGAUCAUGUCCCUUUUUAAGCCUUACCUGAGAGGAACAAUGCCUUAAACAACAGAGGAUUGAGCAUCA
B9: chr3:112140897:112141281:-|three_prime_utr|ENSG00000172139|control|control|control (ssRNA)
RNA: GGGAGUUCUACAGUCCGACGAUCACUUUUUGCAAAAUUUCCUUGAUUUAAAAUAUUUGUUAUUUUAAAUAUACAAAACAUUUUAGAAAAUCUUAGAGUAAAUUUUAGUCUUAAAGCCAGAAAAUAAGUUUAUAGCCAUCUAGACAACAGAGGAUUGAGCAUCA
B10: chr10:52765379:52768136:-|three_prime_utr|ENSG00000165471|control|control|control (ssRNA)
RNA: GGGAGUUCUACAGUCCGACGAUCUUGUUCCUUUUGUGGGCAAUCACUAAAAAUGAUCACUAACAGCACCAACAAAGCAAUAAUAGUAGUAGUAGUAGUUAGCAGCAGCAGUAGUAGUCAUGCUAAUUAUAUAAUAUUUUUAAUCAACAGAGGAUUGAGCAUCA
B11: ENSG00000198589:be:win_9201|3pUTR|ENSG00000198589|bound_else_gene|NA|bound_elsewhere_windowed (ssRNA)
RNA: GGGAGUUCUACAGUCCGACGAUCACCAUUUUUUCCUGAUCUGUCAUCUUCAUAGCACAACAAAACGAAAUGAUGGAAAUGCUCUUGAGCUCACAACAUUUGUUUUUCUUUUAAAGUAAAUGCAAGUACCAAAGCUCACUACUGCAACAGAGGAUUGAGCAUCA
B12: chr6:149410404:149410522:+|3pUTR|ENSG00000055208|unk|FALSE|bound_elsewhere (ssRNA)
RNA: B8 RNA with C41U, C42A, C49U, C50A, C83U, C84A
B13: chr12:89590234:89590335:-|3pUTR|ENSG00000070961|msi1|FALSE|bound_elsewhere (ssRNA)
RNA: GGGAGUUCUACAGUCCGACGAUCUUUGCCUACAAUUUACCUUGUUAAAUAUUGUAGAUAAAUUGCUAAUACUAAUAGCCAAAUAGAUAACACUAAUGCUUUGUUUAAAAAAACGAAAAAAACAAAACAAAACAAAAAAACAUGCAACAGAGGAUUGAGCAUCA
B14: chr11:118750849:118750950:-|3pUTR|ENSG00000110367|msi1|total|mutant (ssRNA)
RNA: GGGAGUUCUACAGUCCGACGAUCAUUCCCGAAAGUACUUUGGCCUCGUGCUGCCGAGAGCAGAUUUCUAUGGUACCCUGUGUCCGUAAAGGGGCCCAGAAAUCUGGGAUGUACUGUUUGCUGCCACACUGUCUCAUCCCGUACCAACAGAGGAUUGAGCAUCA
B15: chr10:32033860:32033975:-|CDS|ENSG00000170759|unk|FALSE|unique (ssRNA)
RNA: GGGAGUUCUACAGUCCGACGAUCCACAGUGGAUAAAGAUAUUACUCUUACCAAUGAUAAACCAGCAACCGCAAUUGGAGUUAUAGGAAAUUUUACUGAUGCUGAAAGAAGAAAGUGUGAAGAAGAAAUUGCUAAAUUAUACAACAACAGAGGAUUGAGCAUCA
B16: chr2:205797254:205797461:+|3pUTR|ENSG00000118257|msi1|FALSE|unique (ssRNA)
RNA: GGGAGUUCUACAGUCCGACGAUCUCACCCUCCCAUGAUGCGCAGUGUUCAGAAAGCUGGUAAGUCCUAGGGAUUUCCAGAAGUAGCCUGCAGAAGAAGGUAAGUUUGAAAGCCACUCCAGGGGUCCUGAUGCUGUCAUGCUCACAACAGAGGAUUGAGCAUCA
B17: ENSG00000107863:be:win_2651|CDS|ENSG00000107863|bound_else_gene|NA|bound_elsewhere_windowed (ssRNA)
RNA: GGGAGUUCUACAGUCCGACGAUCAGGGUCUGGAUGAUUACAGAGAAGAUGCAAAAUUGUCCUUUAAGCACGUAUCUAGUCUGAAGGGAAUCAAGAUCGCAGACAGCCAAAAGUCAUCAGAAGACUCUGGGUCCAGAAAAGAUUCAACAGAGGAUUGAGCAUCA
B18: chr10:74136666:74136778:-|CDS|ENSG00000185009|unk|FALSE|unique (ssRNA)
RNA: GGGAGUUCUACAGUCCGACGAUCUUCAGAGGCUGCAAUUAAGGAUAAUGUGGUCAUAGUAUAUGAACUCUUAGAAGAAAUGUUAGACAAUGGAUUUCCACUGGCUACCGAAUCUAACAUUUUGAAAGAAUUGAUUAAACCACCCAACAGAGGAUUGAGCAUCA
B19: chr1:94529602:94529703:-|3pUTR|ENSG00000117525|msi1|total|mutant (ssRNA)
RNA: GGGAGUUCUACAGUCCGACGAUCUGGAAGGAAAUUGGGUGCAUUUCCCGGACUUUUCUAACAUAUGUCUAUAAUACCGUGUUCCGGUUCUUUUUUUUUUCAGGAAUACAUUUGGAAAUUCAAAACAAUUGGCAAACUUUGUAUCAACAGAGGAUUGAGCAUCA
B20: chr12:64147824:64147925:+|3pUTR|ENSG00000196935|unk|FALSE|unique (ssRNA)
RNA: GGGAGUUCUACAGUCCGACGAUCCAUCUCUGUGGUGUCUUUGUUCCUUUCCUUUCAUUCAUCACUACUUUCUCCUUGACAGCUAGCUUGCAUUAAAUAAUGUGAAACUUUUACCUUUAAAAUAUUUUUUUAUCUCACUUUCAUCAACAGAGGAUUGAGCAUCA
B21: chr1:93888438:93888539:-|3pUTR|ENSG00000023909|msi1|FALSE|unique (ssRNA)
RNA: GGGAGUUCUACAGUCCGACGAUCAGAUAUUUUUCCUGUCAUUGAUGAGAUAUAUCAGAGUAACUGGAGUAGCUGGGAUUUACUAGUAGUGUAAAUAAAAUUCACUCUUCAAUACAUGAAUGGAAACUUAAAUUUUUUUUUAUGCAACAGAGGAUUGAGCAUCA
B22: chr3:125228010:125228111:-|3pUTR|ENSG00000163848|msi1|FALSE|unique (ssRNA)
RNA: GGGAGUUCUACAGUCCGACGAUCAGUUCUCUUCAUAUUUCAUAACUACAUUUCAAUAAUUCUAAACUUUCUACAUUGAUUUUUAGAUACUUAUUUUUCAAGCUUGGUUUCUCAGCUGAUCAGAUGAAUUUAUUCAACUUCAAUCAACAGAGGAUUGAGCAUCA
B23: chr3:125228010:125228111:-|3pUTR|ENSG00000163848|msi1|total|mutant (ssRNA)
RNA: B22 RNA with U83C, A84C
B24: ENSG00000100485:stop:overlap|stop_codon|ENSG00000100485|stop_codon|NA|stop_codon (ssRNA)
RNA: GGGAGUUCUACAGUCCGACGAUCAUAUAUAUACACAUAUAUAUACACACACACACACAUUUUAUGUGUCAGUUUUCAAUAUAUAGUUAACACAAAAGCUCUCAGCUUUUAAUUCAAAUAUAGGGAAUAUUUUUAACUUCACAGCAACAGAGGAUUGAGCAUCA
B25: chr12:49764829:49764866:+|3pUTR|ENSG00000139644|msi1_unk|FALSE|overlapping (ssRNA)
RNA: GGGAGUUCUACAGUCCGACGAUCACUUUUAAAGAAAAUACCUAACAGAUUUUUAAUAUAGUUAUCUCUACCACUUUCUUUUCUAGUUUCUUGAUUUUCAGCUCAGGCUGCAUUCUAACUCAUACUGUGAAGACAAAGGUGUUUCAACAGAGGAUUGAGCAUCA
B26: chr5:43295829:43295944:-|CDS|ENSG00000112972|unk|FALSE|unique (ssRNA)
RNA: GGGAGUUCUACAGUCCGACGAUCAAUAUCCUAGCUUUAUUCUAAAGUCAAACUUUAAAAUUUCAUGGCUUAUAUGAAUUUCAUAGUUUCCUUGGACUUCUCUUUCAGAGGGAAAUGAUAAAGAUUUUACCUUGAAUGAUUUUGCAACAGAGGAUUGAGCAUCA
B27: chr11:58422334:58423261:-|CDS|ENSG00000172365|control|control|control (ssRNA)
RNA: GGGAGUUCUACAGUCCGACGAUCACACACUAGUGAGGUGAUUCUGGUUUUUAUGUCAAGCUUUAAUAUCUUUUUUGUUCUUCUAGUUAUCUUUAUCUCCUACUUGUUCAUAUUCAUCACCAUCUUGAAGAUGCAUUCAGCUAACAACAGAGGAUUGAGCAUCA
B28: chr1:93888438:93888539:-|3pUTR|ENSG00000023909|msi1|total|mutant (ssRNA)
RNA: B21 RNA with U69C, A70C, U83C, A84C, U86C, A87C

Each binder was assayed against MSI1 full-length (mouse, UniProt Q61474 1-362) (assay: nsRBNS (natural sequence RNA bind-n-seq); RBNS binding buffer (assumed for nsRBNS): 25 mM Tris pH 7.5, 150 mM KCl, 3 mM MgCl2, 0.01% Triton X-100, 500 ug/ml BSA, 20 U/ml SUPERase-In, 4 C; UNK is unkempt and MSI1 is Musashi-1; names of the RNAs are library labels; protein concentration not given here; high values mean tight binding).
MSI1 full-length, sequence (Q61474 whole entry): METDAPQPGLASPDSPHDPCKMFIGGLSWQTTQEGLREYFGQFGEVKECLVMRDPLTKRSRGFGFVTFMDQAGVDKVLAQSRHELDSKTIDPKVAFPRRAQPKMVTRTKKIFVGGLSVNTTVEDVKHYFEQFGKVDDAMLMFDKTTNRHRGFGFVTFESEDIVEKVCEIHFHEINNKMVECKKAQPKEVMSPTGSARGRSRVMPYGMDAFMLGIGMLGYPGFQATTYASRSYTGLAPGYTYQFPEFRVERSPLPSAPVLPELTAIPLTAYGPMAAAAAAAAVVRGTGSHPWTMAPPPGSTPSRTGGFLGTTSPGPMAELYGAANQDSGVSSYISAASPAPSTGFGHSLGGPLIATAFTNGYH

| Binder | binding signal |
| --- | --- |
| B1 | 0.321 enrichment R |
| B2 | 0.421 enrichment R |
| B3 | 1.25 enrichment R |
| B4 | 15.5 enrichment R |
| B5 | 6.12 enrichment R |
| B6 | 7.83 enrichment R |
| B7 | 33.5 enrichment R |
| B8 | 11.2 enrichment R |
| B9 | 14.9 enrichment R |
| B10 | 83.7 enrichment R |
| B11 | 0.392 enrichment R |
| B12 | 30.1 enrichment R |
| B13 | 1.67 enrichment R |
| B14 | 0.539 enrichment R |
| B15 | 1.59 enrichment R |
| B16 | 0.607 enrichment R |
| B17 | 0.365 enrichment R |
| B18 | 0.651 enrichment R |
| B19 | 0.407 enrichment R |
| B20 | 7.22 enrichment R |
| B21 | 28.4 enrichment R |
| B22 | 5.53 enrichment R |
| B23 | 18.6 enrichment R |
| B24 | 2.06 enrichment R |
| B25 | 3.05 enrichment R |
| B26 | 0.654 enrichment R |
| B27 | 23.6 enrichment R |
| B28 | 0.484 enrichment R |

— publication PMC12136788
